Source: PubChem BioAssay (National Center for Advancing Translational Sciences (NCATS))
The sample as a whole holds a higher share of hits than the screen did.
Shiga toxin inh = A qHTS for Small Molecule Inhibitors of Shiga Toxin. actives 9.2% (n = 290,000). inhibition, % at 38.7 µM. Vero cells, Shiga toxin protein synthesis inhibition reporter; in the data active = inhibition mostly above about 28%, no sharp cut-off; inactive = mostly below about 43%; note: 0% is about no effect
Cycloheximide cs = Cycloheximide Counterscreen for Small Molecule Inhibitors of Shiga Toxin; max response, %; cell reporter, cycloheximide protein synthesis inhibition counterscreen; actives 12% (n = 300,000); AID 2314, 2010; in the data active = max response mostly above about 13%, no sharp cut-off; inactive = mostly below about 14%; note: read at 38.3 µM for the half of the compounds with a filed dose; 0% is about no effect
LmPK inh = qHTS Assay for Inhibitors of Leishmania Mexicana Pyruvate Kinase (LmPK) | purified LmPK, Kinase-Glo ATP luminescence, 1 h | Potency, µM (highest dose often 57.5 µM), for inactives: at the highest dose activity change, negative = inhibition, usual class: inhibitors | actives 0.37% (n = 290,000); note: potency is the fitted concentration of half-maximal effect; % is set by controls: 0 for no effect and ±100 for the full control effect
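0.1 nM LmPK, 0.5 mM PEP, 0.1 mM ADP; 50 mM imidazole pH 7.2, 7 mM MgCl2, 50 mM KCl; 1 h RT. Kinase-Glo luminescence readout, normalized to no-enzyme (full inhibition) and uninhibited wells.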
TbPYK inhibitor = qHTS of Trypanosoma Brucei Inhibitors; pyruvate kinase (Trypanosoma brucei), Q57TT1; actives 0.12% (n = 410,000); Potency, µM (titrated, usually from 76.8 µM), without a hit: top-dose activity, negative = inhibition, most hits filed as inhibitors; TbPYK enzyme, Kinase-Glo Plus ATP luminescence, 45 min; note: potency is the fitted concentration of half-maximal effect; % is set by controls: 0 for no effect and ±100 for the full control effect; nearly all actives have a fitted effect of over 50% in size
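Screened from lowest to highest concentration, compounds were pinned into TbPYK/substrate mixtures, and ADP (130 uM final) was added. Plates sat at room temperature for 45 min prior to Kinase-Glo Plus detection by luminescence.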
Giardia FBPA inh-1 = qHTS Assay for Inhibitors of Fructose-1,6-bisphosphate Aldolase from Giardia Lamblia | AID 2451, 2010 | actives 0.71% (n = 290,000) | purified Giardia FBPA | Potency, µM (series often up to 59.6 µM), for the others: at the highest dose activity, negative = inhibition, actives largely listed as inhibitors | A8B2U2; note: potency is the fitted concentration of half-maximal effect; % is set by controls: 0 for no effect and ±100 for the full control effect; nearly all actives have a fitted effect of over 55% in size
Target sequence (A8B2U2 whole entry, looked up): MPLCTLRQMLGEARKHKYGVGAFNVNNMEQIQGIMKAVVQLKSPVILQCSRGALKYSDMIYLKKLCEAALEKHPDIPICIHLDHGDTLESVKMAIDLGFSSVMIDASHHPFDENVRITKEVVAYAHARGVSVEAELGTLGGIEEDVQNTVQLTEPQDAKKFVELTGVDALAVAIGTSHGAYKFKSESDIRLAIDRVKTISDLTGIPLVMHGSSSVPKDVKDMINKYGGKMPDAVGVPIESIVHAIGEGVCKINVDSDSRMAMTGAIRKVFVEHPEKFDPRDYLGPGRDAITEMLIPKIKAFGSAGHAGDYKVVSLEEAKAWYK
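Giardia FBPA (40 nM reagent) was preincubated 10 min at RT with compound (up to 57.5 uM final), then substrate plus GAPDH/TPI/NAD/arsenate coupling system with diaphorase/resazurin was added; resorufin fluorescence (525/598 nm) was read after 20 min.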
RE007 growth inh = qHTS Assay for Inhibitors of the HIV-1 protein Vpr | S. pombe RE007 Vpr strain, BacTiter-Glo ATP luminescence, 24 h | Potency, µM (series often up to 92.2 µM), inactives show at the top dose activity change, negative = less growth, actives largely listed as inhibitors | actives 0.21% (n = 360,000) | AID 651644, 2012; active = well fitted falling curve with a large enough effect; inconclusive = small, poorly fitted or top-dose-only effect; inactive = no such curve, though single readings can be large or run the other way; note: potency is the fitted concentration of half-maximal effect; % is set by controls: 0 for no effect and ±100 for the full control effect; nearly all actives have a fitted effect of over 50% in size
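Fission yeast strain RE007, carrying one chromosomally integrated HIV-1 vpr copy, was seeded at OD 0.01 in PMG+AL medium with 23 nL pinned compound. After 24 h at 30 °C and 99% humidity, viability was read by BacTiter-Glo luminescence.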
Giardia growth = qHTS Assay for Inhibitors of Fructose-1,6-bisphosphate Aldolase from Giardia Lamblia: Giardia lamblia growth inhibition; Potency, µM (highest dose often 57.5 µM), for the others: at the highest dose activity change, negative = inhibition, actives largely listed as inhibitors; actives 5% (n = 1,500); shares compounds with Giardia FBPA inh-1; Giardia lamblia trophozoite growth inhibition;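 note: potency is the fitted concentration of half-maximal effect; trophozoites exposed to compound for 48 h at 37 °C; % is set by controls: 0 for no effect and ±100 for the full control effect; nearly all actives have a fitted effect of over 70% in size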
Mammal cell tox = qHTS Assay for Inhibitors of Fructose-1,6-bisphosphate Aldolase from Giardia Lamblia: Mammalian cellular toxicity; actives 4% (n = 1,500); mammalian cell viability counter-screen, qHTS; AID 2786, 2010; Potency, µM (doses to about 57.5 µM), for inactives: at the top dose viability change, negative = toxicity, usual class: inhibitors; shares compounds with Giardia FBPA inh-1;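 note: Chinese hamster ovary cells used as mammalian cytotoxicity surrogate; viability measured as cellular ATP by luminescence; potency is the fitted concentration of half-maximal effect; compound exposure lasted 48 h before reading; % is set by controls: 0 for no effect and ±100 for the full control effect; nearly all actives have a fitted effect of over 60% in size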
Giardia FBPA inh-2 = qHTS Assay for Inhibitors of Fructose-1,6-bisphosphate Aldolase from Giardia Lamblia: Primary screen confirmation; purified Giardia aldolase enzyme activity, qHTS; shares compounds with Giardia FBPA inh-1; actives 5% (n = 1,500); Potency, µM (top dose mostly 57.5 µM), without a hit: at the highest dose activity change, negative = inhibition, most hits filed as inhibitors; note: potency is the fitted concentration of half-maximal effect; % is set by controls: 0 for no effect and ±100 for the full control effect; nearly all actives have a fitted effect of over 45% in size
Rabbit FBPA inh = qHTS Assay for Inhibitors of Fructose-1,6-bisphosphate Aldolase from Giardia Lamblia: Rabbit FBPA Selectivity | Potency, µM (series often up to 57.5 µM), without a hit: at the top dose activity, negative = inhibition, hits mostly inhibitors | actives 4% (n = 1,500) | shares compounds with Giardia FBPA inh-1 | Rabbit muscle FBPA enzyme inhibition, selectivity counter-screen; note: potency is the fitted concentration of half-maximal effect; % is set by controls: 0 for no effect and ±100 for the full control effect; nearly all actives have a fitted effect of over 60% in size
Target sequence (P00883 whole entry, looked up): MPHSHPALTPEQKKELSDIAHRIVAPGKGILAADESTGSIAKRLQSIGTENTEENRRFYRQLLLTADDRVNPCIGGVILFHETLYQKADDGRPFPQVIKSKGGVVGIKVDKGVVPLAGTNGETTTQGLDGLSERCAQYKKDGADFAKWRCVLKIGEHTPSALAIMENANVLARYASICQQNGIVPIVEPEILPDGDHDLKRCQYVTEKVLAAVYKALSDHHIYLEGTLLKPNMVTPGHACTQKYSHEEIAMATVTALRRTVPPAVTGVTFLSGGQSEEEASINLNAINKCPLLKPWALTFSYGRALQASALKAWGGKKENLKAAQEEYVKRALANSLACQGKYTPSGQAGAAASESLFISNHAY
GAPDH counter = qHTS Assay for Inhibitors of Fructose-1,6-bisphosphate Aldolase from Giardia Lamblia: Coupling assay counterscreen confirmation. shares compounds with Giardia FBPA inh-1. GAPDH coupling enzyme counterscreen, biochemical, qHTS. Potency, µM (doses to about 57.5 µM), for the others: at the top dose activity change, negative = inhibition, actives largely listed as inhibitors. actives 6% (n = 1,500); note: potency is the fitted concentration of half-maximal effect; % is set by controls: 0 for no effect and ±100 for the full control effect; nearly all actives have a fitted effect of over 55% in size
The depositor's hits bear a star; [ ] = another dose, or the depositor's remark. Unless noted, calls come from the whole dose curve; as a rule, active = well fitted curve in the direction sought with a large enough effect; inconclusive = small, poorly fitted or top-dose-only effect, or another doubt; inactive = no such curve, though single readings can be large; an effect the other way counts as inactive or inconclusive.

Cc1cc(NC(=O)CN2C(=O)CSc3ccc(S(=O)(=O)N(C)C)cc32)ccc1Br was read as TbPYK inhibitor -5%.
For Cc1ccccc1/C=N/Nc1nc2ccccc2c(=O)n1O the results were Shiga toxin inh 75*, Cycloheximide cs 20*, LmPK inh 2%, TbPYK inhibitor -21%, Giardia FBPA inh-1 18µM*, RE007 growth inh 6%, Giardia growth inconclusive, Mammal cell tox -6%, Giardia FBPA inh-2 -22%, Rabbit FBPA inh -14% and GAPDH counter -15%.
For CC(=O)NC1C(=O)SC1(C)C (stereo unspecified) the results were Shiga toxin inh -30, Cycloheximide cs -3, LmPK inh -6%, Giardia FBPA inh-1 16µM*, Giardia growth -10%, Mammal cell tox -5%, Giardia FBPA inh-2 -22%, Rabbit FBPA inh -4% and GAPDH counter -3%.
Screening CC(C)C(=O)Nc1nnc2n1CCS2 returned TbPYK inhibitor 4%.
Screening Cc1ccccc1-n1c(-c2ccc(=O)[nH]n2)n[nH]c1=S returned Shiga toxin inh 16, Cycloheximide cs 1, LmPK inh inconclusive, TbPYK inhibitor inconclusive, Giardia FBPA inh-1 6.3µM*, RE007 growth inh -18%, Giardia growth 16%, Mammal cell tox -2%, Giardia FBPA inh-2 0%, Rabbit FBPA inh 11% and GAPDH counter -4%.
O=C(CN1CCOCC1)Nc1nc2ccc(Cl)cc2s1 was read as Shiga toxin inh 38, Cycloheximide cs 22*, LmPK inh 0%, TbPYK inhibitor 1%, Giardia FBPA inh-1 6.3µM*, RE007 growth inh -8%, Giardia growth -5%, Mammal cell tox -20%, Giardia FBPA inh-2 5%, Rabbit FBPA inh 8% and GAPDH counter 7%.
For CCOc1ccc(/C(CCC(=O)O)=N/NC(=S)NC(C)C)cc1 the results were Shiga toxin inh 41, Cycloheximide cs 11, LmPK inh 1%, TbPYK inhibitor -12%, Giardia FBPA inh-1 16µM*, RE007 growth inh 10%, Giardia growth -16%, Mammal cell tox 18%, Giardia FBPA inh-2 4%, Rabbit FBPA inh 15% and GAPDH counter 10%.
Screening COCCCn1c(=O)c2ccccc2n2c(=S)[nH]nc12 returned Shiga toxin inh 26, Cycloheximide cs -2, LmPK inh 9%, TbPYK inhibitor inconclusive, Giardia FBPA inh-1 7.1µM*, RE007 growth inh 2%, Giardia growth -21%[38.3 µM], Mammal cell tox -5%, Giardia FBPA inh-2 7%, Rabbit FBPA inh -2% and GAPDH counter -16%.
For CCn1cc(C(=O)N2CCN(c3ccccc3)CC2)c(=O)c2cc(S(=O)(=O)N3CCC(C)CC3)ccc21 the results were TbPYK inhibitor -4%.
COc1ccccc1NC(=O)N(Cc1ccco1)C1CCN(C(C)=O)CC1 was read as TbPYK inhibitor 1%.
`Cc1c(CCC(=O)N2CCCCC2)c(=O)oc2cc3occ(C(C)(C)C)c3cc12` gave TbPYK inhibitor 1%.
Screening CCOc1ccc(/C=N/NC(=S)NC2CC3CCC2C3)cc1 (stereo unspecified) returned Shiga toxin inh 11, Cycloheximide cs 3, LmPK inh 4%, TbPYK inhibitor -2%, Giardia FBPA inh-1 0% and RE007 growth inh -16%.
`c1ccc(CCN(Cc2ccccc2)C2CCN(C3CCCC3)CC2)cc1` gave Shiga toxin inh -5, Cycloheximide cs -2, LmPK inh inconclusive, TbPYK inhibitor -29%, Giardia FBPA inh-1 20µM*, RE007 growth inh -16%, Giardia growth 45µM*, Mammal cell tox -8%, Giardia FBPA inh-2 6%, Rabbit FBPA inh 1% and GAPDH counter 3%.
Screening N#Cc1c(-c2ccccc2)ccnc1N1CCOCC1 returned Shiga toxin inh 30, Cycloheximide cs 12, LmPK inh -1%, TbPYK inhibitor -5%, Giardia FBPA inh-1 3% and RE007 growth inh 12%.
Cc1ccc(-n2ncc3c(NC4CCCCC4)ncnc32)cc1 was read as TbPYK inhibitor -1%.
Screening Cc1cc(NC(=O)CN2C(=O)c3ccccc3C2=O)no1 returned Shiga toxin inh 13, Cycloheximide cs 0, LmPK inh -4%, TbPYK inhibitor 8%, Giardia FBPA inh-1 2% and RE007 growth inh 32%.
For CCCn1c(=O)n(-c2ccccc2)c(=O)c2sc3ccccc3c21 the results were TbPYK inhibitor 6%.
